Experimental data as given in PubChem BioAssay AID1159580 (chemical genetic matrix, 2015).
About 2,000 (36%) of roughly 5,500 compounds were called active. Not shown: some 18% with an inconclusive outcome. No stated cut-off is given here; in the data, active means normalized growth mostly below about 0.91 (no sharp cut-off); inconclusive means no clear call, values can overlap the other calls; inactive means mostly above about 0.92. The list shows a part of the results.

Experiment: chemical genetic growth profiling, strain panel (AID 1159580);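 further: tested at 20 µM; growth read once vehicle control cultures reached saturation at 30 °C; 1 = growth at the plate median or of vehicle wells; lower values mean less growth of the strain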
Settings: growth OD

Measured: normalized growth

COc1ccc(CCNC(=O)c2ccccc2Cl)cc1OC
inactive: S. cerevisiae deletion strains, locus YAL013W, strain DEP1, active compounds read low 0.993 | S. cerevisiae deletion strains, locus YBR229C, strain ROT2, active compounds read low 0.987 | S. cerevisiae deletion strains, locus YDL101C, strain DUN1, active compounds read low 1 | S. cerevisiae deletion strains, locus YDR150W, strain NUM1, active compounds read low 0.991 | S. cerevisiae deletion strains, locus YEL061C, strain CIN8, active compounds read low 0.968 | S. cerevisiae deletion strains, locus YGR078C, strain PAC10, active compounds read low 1 | S. cerevisiae deletion strains, locus YGR229C, strain SMI1, active compounds read low 0.988 | S. cerevisiae deletion strains, locus YHR030C, strain SLT2, active compounds read low 1.01 | S. cerevisiae deletion strains, locus YHR087W, strain rtc3, active compounds read low 0.97 | S. cerevisiae deletion strains, locus YJL187C, strain SWE1, active compounds read low 0.984 | S. cerevisiae deletion strains, locus YJR043C, strain POL32, active compounds read low 1 | S. cerevisiae deletion strains, locus YJR075W, strain HOC1, active compounds read low 0.994 | S. cerevisiae deletion strains, locus YKL190W, strain CNB1, active compounds read low 0.997 | S. cerevisiae deletion strains, locus YLR039C, strain RIC1, active compounds read low 1.03 | S. cerevisiae deletion strains, locus YLR058C, strain SHM2 (second series), active compounds read low 1 | S. cerevisiae deletion strains, locus YLR085C, strain ARP6, active compounds read low 0.973 | S. cerevisiae deletion strains, locus YLR262C, strain YPT6, active compounds read low 1.02 | S. cerevisiae deletion strains, locus YML094W, strain GIM5, active compounds read low 0.993 | S. cerevisiae deletion strains, locus YMR219W, strain ESC1, active compounds read low 0.981 | S. cerevisiae deletion strains, locus YMR263W, strain SAP30, active compounds read low 0.993 | S. cerevisiae deletion strains, locus YNL128W, strain TEP1, active compounds read low 0.983 | S. cerevisiae deletion strains, locus YNL153C, strain GIM3, active compounds read low 0.988 | S. cerevisiae deletion strains, locus YNL298W, strain CLA4 (second series), active compounds read low 1.01 | S. cerevisiae deletion strains, locus YNL322C, strain KRE1, active compounds read low 1.01 | S. cerevisiae deletion strains, locus YNR030W, strain Alg12, active compounds read low 1.03 | S. cerevisiae deletion strains, locus YPL055C, strain LGE1, active compounds read low 0.976 | S. cerevisiae deletion strains, locus YPL241C, strain CIN2, active compounds read low 1.02 | S. cerevisiae deletion strains, locus YPR135W, strain CTF4, active compounds read low 1.06 | S. cerevisiae strains, strain wild type, active compounds read low 1.01
